Sampled rows, rich in hits. Any-hit rate of the full collection: about 3.9%.
HepG2 tox = kills HepG2 cells in TGF-b inhibitor counter-screen; HepG2 CAGA-GFP viability, ATP luminescence, 18 h; Potency, µM (series often up to 46.1 µM), for inactives: at the top dose activity change, negative = cytotoxicity, actives largely listed as cytotoxic; actives 0.76% (n = 410,000); AID 588856
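CellTiter-Glo luminescence gave cytotoxicity after 18 hours at 37 degrees C. The cells were HepG2 CAGA-GFP in 1% FBS DMEM, stimulated with 500 pg/mL TGF-beta after compound addition. %Activity was normalised to no-cell wells (complete cell-killing) and DMSO (no toxicity), and curves were fitted and classified.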
ATXN2 expr inh = inhibitors of ATXN2 expression. actives 0.72% (n = 360,000). AID 1745845. HEK-293 ATXN2-luciferase reporter, luminescence, 24 h. Potency, µM (top dose mostly 57 µM), for inactives: at the highest dose activity change, negative = inhibition, hits mostly inhibitors; further: on the % scale 0 is the no-effect control and ±100 the full control effect; nearly all actives have a fitted effect of over 55% in size
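ATXN2-luciferase reporter cells (luciferase flanked by upstream and downstream ATXN2 gene portions) were treated 24 h at 37 °C with compounds at up to 57 uM. SteadyGlo luminescence gave expression; GF-AFC fluorescence gave viability.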
HT1080 IDH1KD tx = kills HT-1080 cells with IDH1 knockdown; actives 2% (n = 360,000); Potency, µM (top dose mostly 46.1 µM), for the others: top-dose activity, negative = toxicity, usual class: cytotoxic; AID 686971; HT-1080 IDH1 knockdown viability, ATP luminescence, 48 h;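 further: 0% = DMSO wells and -100% = cell-free medium wells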
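Luminescent ATP read-out (CellTiter-Glo, 10 min at room temperature) after 48 h compound exposure at 37 °C gave viability of IDH1-knockdown HT-1080 cells. Activity was normalised to DMSO and cell-free wells, then fitted as concentration-response curves.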
HT1080-NT tox = kills 2HG-producing HT-1080-NT fibrosarcoma cells. actives 1.6% (n = 360,000). HT-1080-NT fibrosarcoma viability, CellTiter-Glo ATP luminescence, 48 h. Potency, µM (doses to about 46.1 µM), for the others: at the top dose activity, negative = less viability, actives largely listed as cytotoxic;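 further: NT is the 2HG producing partner of a matched IDH1 knockdown line; 0% = DMSO-treated cells and -100% = media-only wells without cells; nearly all actives have a fitted effect of over 55% in size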
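Viability of the 2HG-overproducing fibrosarcoma line after 48 hours of compound exposure at 37 degrees C was determined by luminescence with CellTiter-Glo, and concentration-effect curves were then fitted and categorized.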
ATXN viability = reduces viability in counter-screen for ATXN expression inhibitors; S2 cells (HEK-293 line with an ATXN2-luciferase reporter) viability, CellTiter-Fluor protease fluorescence, 24 h; Potency, µM (doses to about 56.7 µM), hits mostly cytotoxic; actives 0.49% (n = 400,000); AID 651635; further: nearly all actives have a fitted effect of over 40% in size
TGFb inhibitor = inhibitors of TGF-b signaling; HepG2 CAGA-GFP TGF-b/SMAD3 reporter, GFP fluorescence, 18 h; TGF-beta stimulated, 500 pg/mL final; Potency, µM (top dose mostly 46.1 µM), inactives show at the top dose activity, negative = inhibition, actives largely listed as inhibitors; actives 1.2% (n = 410,000); AID 588855; further: on the % scale 0 is the no-effect control and ±100 the full control effect; nearly all actives have a fitted effect of over 65% in size
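GFP signal (ex488/em500-530) from TGF-beta-stimulated HEPG2 CAGA-GFP cells, 500 pg/mL final, 18 h at 37 degrees C in DMEM plus 1% FBS, normalized to unstimulated and DMSO-stimulated controls.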
Active calls of the source: *; i = inactive; ? = inconclusive; nt = not tested or not shown. The call rests on the fitted dose curve; in most records, active means well fitted curve in the direction sought with a large enough effect; inconclusive means small, poorly fitted or top-dose-only effect, or another doubt; inactive means no such curve, though single readings can be large; an effect the other way counts as inactive or inconclusive. Potency means the concentration at half of the fitted maximal effect.

SMILES	HepG2 tox	ATXN2 expr inh	HT1080 IDH1KD tx	HT1080-NT tox	ATXN viability	TGFb inhibitor
Cc1nc(N)nc(N)c1-c1ccc([N+](=O)[O-])cc1	-36.7%	1.3%	10.3µM*	-2.5%	i	-4.3%
CCn1c2ccccc2c2cc(NC(=O)c3cccc(OC)c3)ccc21	6.6%	21.6%	?	12.6µM*	i	10.5%
CCN(CC)CCn1c(=S)[nH]c2cc(Cl)ccc2c1=O	-7.4%	-20.9%	?	17.8µM*	i	-0.3%
COCC(C)n1c(C)cc(C(=O)COC(=O)c2cccn2C)c1C (configuration not stated)	-5.0%	17.8µM*	-12.4%	-10.8%	i	-11.6%
COc1ccccc1C1CCN(C(=O)c2ccc(C(C)(C)C)cc2)CC1	-58.1%	16.7%	?	?	i	12.6µM*
CCc1ccc(NC(=O)c2ccc(F)c(S(=O)(=O)NCC3COc4ccccc4O3)c2)cc1 (configuration not stated)	-44.9%	?	-19.3%	-11.2%	?	11.2µM*
Cc1cc(NCc2ccccn2)n2ncc(-c3ccc(Cl)cc3)c2n1	-48.7%	-14.1%	?	?	?	11.2µM*
Cc1ccc(N=c2ssnc2Cl)cc1	-43.6%	-16.3%	?	?	i	?
CC(C=CC=C(C)C=CC1=C(C)CCCC1(C)C)=CC=CC=C(C)C=CC=C(C)C=CC1=C(C)CCCC1(C)C	nt	9.2%	nt	nt	nt	nt
O=C(CN1CCCc2ccccc21)N/N=C/c1ccc(F)cc1F	-3.1%	12.0%	-14.4%	6.0%	i	-5.1%
COc1ccc(N2CCN(C(=O)c3nc(-c4ccc(Cl)cc4)n4c3CCCCC4)CC2)cc1	3.1%	-8.6%	nt	nt	i	-10.1%
CCN(CC)CCCNc1cc(C)nc2cc(-c3cccs3)nn12	-12.4%	-15.1%	-0.3%	-16.4%	?	-8.4%
Cc1ccc(NC(=O)CN2C(=O)COc3ccc(S(=O)(=O)N4CCCCCC4)cc32)cc1Cl	-54.3%	nt	nt	nt	nt	10µM*
CCCOc1ccc(F)cc1-c1cc(C(=O)Nc2ccc(C(C)C)cc2)[nH]n1	-75.6%	?	23.1µM*	?	?	?
CC(OC(=O)c1cc(O)c2ccccc2c1O)C(=O)Nc1ccc(C(N)=O)cc1 (configuration not stated)	-30.9%	-28.5%	?	16.4µM*	i	?
Cc1ccc(-n2ncc(C(=O)NCC3CCN(C4CCCC4)C3)c2C2CCN(C(=O)OC(C)(C)C)CC2)cc1 (configuration not stated)	-20.2%	?	?	23.1µM*	i	-16.4%
O=C(NCCCN1CCN(c2ccc(F)cc2)CC1)Nc1ccc(Cl)cc1	-97.0%	?	nt	nt	?	?
Cc1sc(NC(=O)c2ccco2)c(C(c2cccnc2)N2CCC(C)CC2)c1C (configuration not stated)	-9.0%	?	4.61µM*	20.6µM*	?	?
Cc1ccsc1/C=N\NC(=O)c1n[nH]c2c1CCC2	-38.5%	?	7.31µM*	6.51µM*	i	4.1%
Nc1nnnn1/N=C/C=C/c1ccccc1	6.3%	36.0%	15.6%	17.0%	i	-20.4%
Cc1ccccc1CNC(=O)c1cc2cc(S(=O)(=O)N3CCCCC3)ccc2n1C	-2.8%	nt	nt	nt	nt	-1.0%
O=C(CN1CCN(Cc2ccc(Cl)cc2)C1=O)NCCCN1CCN(c2ccc(F)cc2)CC1	-57.4%	-35.5%	15.8µM*	?	i	1.3%
CCOC(=O)/C=C/C(=O)Nc1ccc(Oc2ccccc2)cc1	-36.9%	?	16.4µM*	7.31µM*	?	?
CC(C)C[C@H](CO)Nc1nc(Nc2cccc(Cl)c2)c2ncn(C(C)C)c2n1	-57.8%	?	-9.7%	-8.8%	22.4µM*	?

Bioassay records as filed in PubChem BioAssay.
